ChEMBL document CHEMBL3988442, “University of Dundee, Small-Polar-MMV Screening Library” (2021)

Species on record: Homo sapiens
Experiment: To identify inhibition of the IFN signalling (Jak-Stat) pathway via expression of an eGFP reporter gene under the control of an IFN-stimulated response element (ISRE) containing MxA promoter.
Format: functional
Parameters: scale not given: direction of the effect not stated beside the values
Details: 30 µM
Work on `CCn1cnnc1CNC(=O)N1CCC(Cc2cccnc2)CC1` yielded a Percent Effect of 7.54%.
With `Cc1nc(CN2CCCC(NCc3c(C)nc4sccn34)C2)no1` (stereo not given) the Percent Effect was 45.2%.
`Cn1nc2c(cc1=O)CN(CCc1nc3ccccc3c(=O)[nH]1)CC2` showed a Percent Effect of 6.4%.
Work on `COc1ccc(CNC(=O)NCc2c(C)cc(C)[nH]c2=O)cc1` yielded a Percent Effect of -18.2%.
`CN(C)C(=O)NC1COC2(CCN(Cc3nccn3C)CC2)C1` (stereo not given) was tested, and the Percent Effect was -0.051%.
Work on `O=C(CN1CCC(C(=O)c2cc(F)ccc2F)CC1)NC1CCCC1` yielded a Percent Effect of 26.2%.
`CCN1C[C@H]2CCN(C(=O)NC3CCCC3)CC[C@H]2S1(=O)=O` was tested, and the Percent Effect was 2.2%.
`CCC1=N[C@@]2(CC[C@@H]3CN(Cc4ccccc4F)C[C@@H]32)C(=O)N1CC` gave a Percent Effect of 5.93%.
`CN1CCC(Oc2ccc(NC(=O)c3ccccc3Br)cc2)CC1` was tested, and the Percent Effect was 7.69%.
In the case of `Cc1cc(C(=O)NCC2COCc3c(C)nnn3C2)no1` (stereo not given), the Percent Effect is reported as -19%.
`Cc1cnc(CNC(=O)NCc2cccnc2N(C)C)s1` gave a Percent Effect of 5.66%.
In the case of `CCCNC(=O)N1CCN(Cc2cc(C)no2)CC1`, the Percent Effect is reported as 2.72%.
For `COc1cccc2c1ccn2CCC(=O)N1CCCC(C(=O)O)C1` (stereo not given), the Percent Effect was 12.8%.
`Cc1csc(CNC(=O)NCC(O)c2cccc(Cl)c2)n1` (stereo not given) showed a Percent Effect of 24.4%.
`Cc1noc(Cl)c1CCC(=O)N1CCN(c2ncccn2)CC1` showed a Percent Effect of 21.6%.
For `Cc1ccccc1-c1cncc(C2CCN(C)CC2)n1`, the Percent Effect was -1.24%.
With `Cc1ccc(CN2CCOC3(CCCN(C(=O)c4ccco4)C3)C2)s1` (stereo not given) the Percent Effect was -8.94%.
For `CS(=O)(=O)NCc1nnc2n1CCN(CC1CC1)C2`, the Percent Effect was -21.1%.
For `Cc1ccc(=O)n(CC2(O)CCN(Cc3cnc(C)nc3)CC2)n1`, the Percent Effect was 17.5%.
`CN(C)S(=O)(=O)N1CCCC1CC(=O)c1cccs1` (stereo not given) was tested, and the Percent Effect was 16.6%.
